# Measurements reported in PubChem BioAssay AID1159580 (chemical genetic matrix, 2015).
# Screen size: about 5,500 compounds; about 2,000 (36%) were called active. Not shown: some 18% with an inconclusive outcome. The list shows a part of the results. Values without a mark were called inactive. Cut-off read from the data, not from the text of the source: active = normalized growth mostly below about 0.91 (no sharp cut-off); inconclusive = no clear call, values can overlap the other calls; inactive = mostly above about 0.92.
# Assay: chemical genetic growth profiling, strain panel (AID 1159580);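 note: tested at 20 µM; growth read once vehicle control cultures reached saturation at 30 °C; 1 = growth at the plate median or of vehicle wells; lower values mean less growth of the strain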
# Settings: growth OD
smiles,measurement,setting,value
COc1ccc(-c2cc(=O)c3ccccc3o2)cc1,normalized growth,"S. cerevisiae deletion strains, locus YJR066W, strain TOR1, active compounds read low",0.873
same,normalized growth,"S. cerevisiae deletion strains, locus YKL009W, strain mrt4, active compounds read low",0.824 (active)
same,normalized growth,"S. cerevisiae deletion strains, locus YKL068W, active compounds read low",0.93 (active)
same,normalized growth,"S. cerevisiae deletion strains, locus YKL085W, strain MDH1 (second series), active compounds read low",0.914 (active)
same,normalized growth,"S. cerevisiae deletion strains, locus YKL085W, strain MDH1, active compounds read low",0.914 (active)
same,normalized growth,"S. cerevisiae deletion strains, locus YKL160W, strain elf1, active compounds read low",0.742 (active)
same,normalized growth,"S. cerevisiae deletion strains, locus YKR001C, strain vps1, active compounds read low",0.354 (active)
same,normalized growth,"S. cerevisiae deletion strains, locus YKR026C, strain gcn3, active compounds read low",0.92 (active)
same,normalized growth,"S. cerevisiae deletion strains, locus YKR091W, strain srl3, active compounds read low",0.93 (active)
same,normalized growth,"S. cerevisiae deletion strains, locus YLL001W, strain dnm1, active compounds read low",0.763 (active)
same,normalized growth,"S. cerevisiae deletion strains, locus YLL026W, active compounds read low",0.9 (active)
same,normalized growth,"S. cerevisiae deletion strains, locus YLL041C, strain sdh2, active compounds read low",0.927 (active)
same,normalized growth,"S. cerevisiae deletion strains, locus YLR027C, strain aat2, active compounds read low",0.84 (active)
same,normalized growth,"S. cerevisiae deletion strains, locus YLR039C, strain RIC1, active compounds read low",0.405 (active)
same,normalized growth,"S. cerevisiae deletion strains, locus YLR058C, strain SHM2, active compounds read low",0.741 (active)
same,normalized growth,"S. cerevisiae deletion strains, locus YLR102C, strain apc9, active compounds read low",0.916 (active)
same,normalized growth,"S. cerevisiae deletion strains, locus YLR113W, strain HOG1, active compounds read low",1.06
same,normalized growth,"S. cerevisiae deletion strains, locus YLR221C, strain rsa3, active compounds read low",0.749 (active)
same,normalized growth,"S. cerevisiae deletion strains, locus YLR258W, strain gsy2, active compounds read low",0.823 (active)
same,normalized growth,"S. cerevisiae deletion strains, locus YLR262C, strain YPT6 (second series), active compounds read low",0.538 (active)
same,normalized growth,"S. cerevisiae deletion strains, locus YLR262C, strain YPT6, active compounds read low",0.406 (active)
same,normalized growth,"S. cerevisiae deletion strains, locus YLR268W, strain sec22, active compounds read low",0.727 (active)
same,normalized growth,"S. cerevisiae deletion strains, locus YLR320W, strain mms22, active compounds read low",0.449 (active)
same,normalized growth,"S. cerevisiae deletion strains, locus YLR330W, strain CHS5, active compounds read low",0.659 (active)
same,normalized growth,"S. cerevisiae deletion strains, locus YLR342W, strain FKS1 (second series), active compounds read low",0.512 (active)
same,normalized growth,"S. cerevisiae deletion strains, locus YLR342W, strain FKS1, active compounds read low",0.861 (active)
same,normalized growth,"S. cerevisiae deletion strains, locus YLR357W, strain rsc2, active compounds read low",1.03
same,normalized growth,"S. cerevisiae deletion strains, locus YLR370C, strain arc18, active compounds read low",0.922
same,normalized growth,"S. cerevisiae deletion strains, locus YLR371W, strain rom2, active compounds read low",0.834 (active)
same,normalized growth,"S. cerevisiae deletion strains, locus YLR384C, strain iki3, active compounds read low",0.916 (active)
same,normalized growth,"S. cerevisiae deletion strains, locus YLR418C, strain cdc73, active compounds read low",0.612 (active)
same,normalized growth,"S. cerevisiae deletion strains, locus YML016C, strain PPZ1, active compounds read low",0.89 (active)
same,normalized growth,"S. cerevisiae deletion strains, locus YML032C, strain rad52, active compounds read low",0.697 (active)
same,normalized growth,"S. cerevisiae deletion strains, locus YML120C, strain ndi1, active compounds read low",0.785 (active)
same,normalized growth,"S. cerevisiae deletion strains, locus YML124C, strain tub3, active compounds read low",0.922 (active)
same,normalized growth,"S. cerevisiae deletion strains, locus YMR058W, strain fet3, active compounds read low",0.804 (active)
same,normalized growth,"S. cerevisiae deletion strains, locus YMR078C, strain ctf18, active compounds read low",0.753 (active)
same,normalized growth,"S. cerevisiae deletion strains, locus YMR125W, strain sto1, active compounds read low",0.932
same,normalized growth,"S. cerevisiae deletion strains, locus YMR129W, active compounds read low",0.92 (active)
same,normalized growth,"S. cerevisiae deletion strains, locus YMR205C, strain PFK2, active compounds read low",0.668 (active)
same,normalized growth,"S. cerevisiae deletion strains, locus YMR223W, strain ubp8, active compounds read low",0.784 (active)
same,normalized growth,"S. cerevisiae deletion strains, locus YMR231W, strain pep5, active compounds read low",0.921 (active)
same,normalized growth,"S. cerevisiae deletion strains, locus YMR307W, strain GAS1, active compounds read low",0.397 (active)
same,normalized growth,"S. cerevisiae deletion strains, locus YNL067W, strain RPL9B, active compounds read low",0.688 (active)
same,normalized growth,"S. cerevisiae deletion strains, locus YNL071W, strain lat1, active compounds read low",0.48 (active)
same,normalized growth,"S. cerevisiae deletion strains, locus YNL153C, strain GIM3, active compounds read low",0.615 (active)
same,normalized growth,"S. cerevisiae deletion strains, locus YNL183C, strain NPR1, active compounds read low",0.874
same,normalized growth,"S. cerevisiae deletion strains, locus YNL209W, strain ssb2, active compounds read low",0.873 (active)
same,normalized growth,"S. cerevisiae deletion strains, locus YNL233W, strain BNI4, active compounds read low",0.629 (active)
same,normalized growth,"S. cerevisiae deletion strains, locus YNL248C, strain rpa49, active compounds read low",0.833 (active)
same,normalized growth,"S. cerevisiae deletion strains, locus YNL250W, strain rad50, active compounds read low",0.921
same,normalized growth,"S. cerevisiae deletion strains, locus YNL271C, strain bni1, active compounds read low",0.884 (active)
same,normalized growth,"S. cerevisiae deletion strains, locus YNL298W, strain CLA4, active compounds read low",0.881 (active)
same,normalized growth,"S. cerevisiae deletion strains, locus YNL307C, strain MCK1, active compounds read low",0.136 (active)
same,normalized growth,"S. cerevisiae deletion strains, locus YNL322C, strain KRE1 (second series), active compounds read low",0.902 (active)
same,normalized growth,"S. cerevisiae deletion strains, locus YNL322C, strain KRE1, active compounds read low",0.792 (active)
same,normalized growth,"S. cerevisiae deletion strains, locus YNR049C, strain mso1, active compounds read low",0.914 (active)
same,normalized growth,"S. cerevisiae deletion strains, locus YNR052C, strain pop2, active compounds read low",0.853 (active)
same,normalized growth,"S. cerevisiae deletion strains, locus YOL012C, strain htz1",0.926
same,normalized growth,"S. cerevisiae deletion strains, locus YOL147C, strain pex11, active compounds read low",0.819 (active)
same,normalized growth,"S. cerevisiae deletion strains, locus YOR001W, strain rrp6, active compounds read low",0.809 (active)
same,normalized growth,"S. cerevisiae deletion strains, locus YOR061W, strain CKA2, active compounds read low",0.851 (active)
same,normalized growth,"S. cerevisiae deletion strains, locus YOR069W, strain VPS5, active compounds read low",0.729 (active)
same,normalized growth,"S. cerevisiae deletion strains, locus YOR070C, strain gyp1, active compounds read low",0.818 (active)
same,normalized growth,"S. cerevisiae deletion strains, locus YOR080W, strain dia2, active compounds read low",0.906 (active)
same,normalized growth,"S. cerevisiae deletion strains, locus YOR083W, strain WHI5, active compounds read low",0.71 (active)
same,normalized growth,"S. cerevisiae deletion strains, locus YOR106W, strain vam3, active compounds read low",0.733 (active)
same,normalized growth,"S. cerevisiae deletion strains, locus YOR136W, strain idh2, active compounds read low",0.895 (active)
same,normalized growth,"S. cerevisiae deletion strains, locus YOR144C, strain elg1, active compounds read low",0.911 (active)
same,normalized growth,"S. cerevisiae deletion strains, locus YOR184W, strain ser1, active compounds read low",0.474 (active)
same,normalized growth,"S. cerevisiae deletion strains, locus YOR231W, strain MKK1, active compounds read low",0.991
same,normalized growth,"S. cerevisiae deletion strains, locus YOR265W, strain rbl2, active compounds read low",0.879 (active)
same,normalized growth,"S. cerevisiae deletion strains, locus YOR270C, strain vph1, active compounds read low",0.328 (active)
same,normalized growth,"S. cerevisiae deletion strains, locus YOR290C, strain snf2, active compounds read low",0.689 (active)
same,normalized growth,"S. cerevisiae deletion strains, locus YOR316C, strain cot1, active compounds read low",0.925
same,normalized growth,"S. cerevisiae deletion strains, locus YPL051W, strain arl3, active compounds read low",0.674 (active)
same,normalized growth,"S. cerevisiae deletion strains, locus YPL078C, strain atp4, active compounds read low",0.695 (active)
same,normalized growth,"S. cerevisiae deletion strains, locus YPL106C, strain sse1, active compounds read low",1.05
same,normalized growth,"S. cerevisiae deletion strains, locus YPL240C, strain hsp82, active compounds read low",0.893 (active)
same,normalized growth,"S. cerevisiae deletion strains, locus YPL241C, strain CIN2, active compounds read low",0.839 (active)
same,normalized growth,"S. cerevisiae deletion strains, locus YPL256C, strain CLN2, active compounds read low",1.02
same,normalized growth,"S. cerevisiae deletion strains, locus YPR119W, strain clb2, active compounds read low",0.93 (active)
same,normalized growth,"S. cerevisiae deletion strains, locus YPR141C, strain kar3, active compounds read low",0.94
same,normalized growth,"S. cerevisiae deletion strains, locus YPR163C, strain tif3, active compounds read low",0.543 (active)
same,normalized growth,"S. cerevisiae deletion strains, locus YPR167C, strain met16, active compounds read low",0.727 (active)
same,normalized growth,"S. cerevisiae deletion strains, strain wtn01, active compounds read low",0.816 (active)
same,normalized growth,"S. cerevisiae strains, strain wild type, active compounds read low",0.682 (active)
